Reference: PubChem BioAssay (Tox21)
Values joined by “and” are separate entries in the source; they are usually repeats but may differ in a detail not shown here. Identical values can stand only once. Records with an inconclusive call do not appear. Where a call stands in place of a potency, no number is given. Where a structure was tested more than once in an assay, its records may differ in their call. Active and inactive are the calls of the source. Unless noted, calls come from the whole dose curve; as a rule, active = well fitted curve in the direction sought with a large enough effect in the repeat runs; inconclusive = weak or mixed curves; inactive = no such curve, though single readings can be large; an effect the other way counts as inactive or inconclusive.

Columns and labels:
[1] = qHTS assay to identify small molecule agonists of the estrogen receptor beta (ER-beta) signaling pathway - cell viability counter screen (AID 1259380); note: nearly all actives have a fitted effect of over 30% in size; note: potency is the fitted concentration of half-maximal effect
How it was run: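 Compounds dissolved in DMSO were pin-transferred onto ER-beta-UAS-bla HEK293T cells that had settled 6 hr, and exposure ran 16 hr at 37C. Following the reporter read, CellTiter-Glo luminescence after 30 min at room temperature indicated cytotoxicity.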

[2] = qHTS assay to identify small molecule antagonists of the estrogen receptor beta (ER-beta) signaling pathway - cell viability counter screen (AID 1259382);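 note: HEK293T cells carrying ER-beta-UAS-bla reporter stimulated with estradiol; series mostly up to about 92 µM; nearly all actives have a fitted effect of over 55% in size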
How it was run: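 CellTiter-Glo ATP luminescence measured after the LiveBLAzer read in the same wells; ER-beta-UAS-bla HEK293T cells, 16 hr compound treatment with 1nM 17-beta-estradiol agonist at 37C, 5% CO2.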

[3] = biological target: Estrogen receptor (Homo sapiens) (UniProt P03372); assay: qHTS assay to identify small molecule agonists of the estrogen receptor alpha (ER-alpha) signaling pathway in the presence of an antagonist (AID 1259383; calls by dose curve; note: top concentration of the series differs between compounds; nearly all actives have a fitted effect of over 15% in size)
How it was run: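 Luminescent ERE-luciferase reporter, VM7Luc4E2 cells (endogenous ER-alpha); 10.0nM ICI-182,780 final; 15-point compound titration; 22hr at 37C; ONE-Glo, 30min RT.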

[4] = qHTS assay to identify small molecule agonists or antagonists of the thyroid stimulating hormone receptor (TSHR) signaling pathway - wild type cell line counter screen (AID 1259384; calls by dose curve)
How it was run: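 Counter screen in untransfected Hek293: compounds (15-point titration, triplicate) plus phosphodiesterase inhibitor Ro20-1724 added after 18 h plating; 30 min RT. Intracellular cAMP via competitive d2/cryptate immunoassay, 1 h incubation.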

[5] = qHTS assay to identify small molecule agonists of the estrogen receptor alpha (ER-alpha) signaling pathway in the presence of an antagonist - cell viability counter screen (AID 1259386);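 note: series mostly up to about 92 µM; cells exposed to compounds for 22 h at 37 °C before the viability read; nearly all actives have a fitted effect of over 30% in size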
How it was run: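 Using estrogen-depleted VM7Luc4E2 cells, the 15-concentration compound series was applied together with 10.0nM ICI-182,780 and incubated 22hr at 37C/5% CO2. Cell viability was then scored by CellTiter-Fluor.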

[6] = biological target: Progesterone receptor (Homo sapiens) (UniProt P06401); assay: qHTS assay to identify small molecule agonists of the progesterone receptor (PR) signaling pathway (AID 1346784; calls by dose curve; note: nearly all actives have a fitted effect of over 30% in size; note: potency is the fitted concentration of half-maximal effect)
How it was run: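 Beta-lactamase reporter read-out: after 16 hr compound treatment at 37C and a further 2 hr at room temperature with LiveBLAzer B/G FRET substrate, fluorescence was measured in PR-UAS-bla HEK 293T cells grown in 2% charcoal-stripped serum.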

[7] = biological target: Progesterone receptor (Homo sapiens) (UniProt P06401); assay: qHTS assay to identify small molecule antagonists of the progesterone receptor (PR) signaling pathway (AID 1346795; active = well fitted inhibition curve with a large enough effect in the signal ratio in the repeat runs, not every such curve was filed as active; the % refers to the signal ratio; note: potency is the fitted concentration of half-maximal effect)
How it was run: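 Read-out is fluorescence from the LiveBLAzer B/G FRET substrate, cleaved by a UAS-controlled beta-lactamase in PR-UAS-bla HEK293T cells after 16 hr exposure to compound plus 1 nM promegestone (final), followed by 2 hr at room temperature.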

[8] = qHTS assay to identify small molecule antagonists of the progesterone receptor (PR) signaling pathway - cell viability counter screen (AID 1346798); note: nearly all actives have a fitted effect of over 50% in size; note: potency is the fitted concentration of half-maximal effect
How it was run: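 HEK293T PR-UAS-bla, 2% charcoal-stripped FBS; 4 hr pre-plate; cpd + R5020, 16 h 37C; LiveBLAzer read first; then CellTiter-Glo 30 min RT, luminescence.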

[9] = qHTS assay to identify small molecule agonists of the progesterone receptor (PR) signaling pathway - cell viability counter screen (AID 1346799; calls by dose curve; note: nearly all actives have a fitted effect of over 45% in size)
How it was run: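 Luminescence from CellTiter-Glo, added after the beta-lactamase FRET read in the same wells, gave cytotoxicity in PR-UAS-bla HEK293T cells treated with compounds for 16 hr at 37C.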

[10] = qHTS assay to identify small molecule antagonists of the TGF-beta/Smad signaling pathway - cell viability counter screen (AID 1346824); note: nearly all actives have a fitted effect of over 50% in size
How it was run: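 Cytotoxicity counter-screen run in the same wells as the beta-lactamase Smad reporter read: CellTiter-Glo luminescence after 30 min at room temperature. HEK 293T SBE-bla cells had 5 hr compound exposure at 37 C with TGF-beta1 (0.25 ng/mL stock).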

[11] = qHTS assay to identify small molecule agonists of the TGF-beta/Smad signaling pathway - cell viability counter screen (AID 1346829); note: top concentration of the series differs between compounds; nearly all actives have a fitted effect of over 45% in size
How it was run: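 Same-well cytotoxicity: CellTiter-Glo added after the 2 hr room-temperature beta-lactamase substrate step, luminescence measured 30 min later; cells had 5 hr of compound at 37 C.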

[12] = qHTS assay to identify small molecule agonists of the TGF-beta/Smad signaling pathway (AID 1346859; active = well fitted activation curve with a large enough effect in the signal ratio in the repeat runs, not every such curve was filed as active; the % refers to the signal ratio; note: series mostly up to about 77 µM)
How it was run: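 SBE-bla HEK 293T, 4,000 cells/well, plated o/n; cpd in DMSO, 5 hr, 37 C/5% CO2; B/G FRET substrate 2 hr RT; ex 405, em 460/530 nm.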

[13] = biological target: Thyrotropin-releasing hormone receptor (Homo sapiens) (UniProt P34981); assay: qHTS assay to identify small molecule antagonists of the thyrotropin-releasing hormone receptor (TRHR) signaling pathway (AID 1346877; active = well fitted inhibition curve with a large enough effect in the repeat runs, not every such curve was filed as active; note: series mostly up to about 51 µM)
How it was run: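 Calcium signal in dye-loaded TRHR/HEK293 cells; compounds added 5 min before TRH (1 nM final); fluorescence monitored 3 min at 1 s steps.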

[14] = biological target: Thyrotropin-releasing hormone receptor (Homo sapiens) (UniProt P34981); assay: qHTS assay to identify small molecule agonists of the thyrotropin-releasing hormone receptor (TRHR) signaling pathway (AID 1346891; calls by dose curve; note: series mostly up to about 58 µM)
How it was run: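 Intracellular calcium rise, read as fluorescence every second for 3 min, served as the agonist signal in dye-loaded HEK293 cells expressing TRHR; each compound ran at 15 concentrations in triplicate.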

[15] = Human pregnane X receptor (PXR) small molecule agonists, qHTS cell viability counter screen (AID 1346977); note: nearly all actives have a fitted effect of over 50% in size; note: potency is the fitted concentration of half-maximal effect
How it was run: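 PXR-Luc HepG2, 2,000 cells/well, 5% charcoal-stripped FBS; 5hr settle; cpd 24hr, 37C/5% CO2; CellTiter-Fluor at 23hr, read 1hr later (fluorescence).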

[16] = Caspase-3/7 induction in HepG2 cells by small molecules, qHTS assay (AID 1346978); note: nearly all actives have a fitted effect of over 15% in size; note: potency is the fitted concentration of half-maximal effect
How it was run: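 Caspase-3/7 induction was measured by Caspase-Glo 3/7 luminescence (30 min, room temperature) after a 17 hr compound exposure of wild-type HepG2 cells seeded at 2,000 per well and pre-incubated 5 hr.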

[17] = Caspase-3/7 induction in CHO-K1 cells by small molecules, qHTS cell viability counter screen (AID 1346979); note: nearly all actives have a fitted effect of over 35% in size; note: potency is the fitted concentration of half-maximal effect
How it was run: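 Cells (CHO-K1, wild type) are plated at 1,500 per well and incubated 5hr. Test compounds in DMSO are then pinned in, followed by 16hr at 37C and 5% CO2. Viability is read by CellTiter-Fluor fluorescence after 1hr.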

[18] = Caspase-3/7 induction in CHO-K1 cells by small molecules, qHTS assay (AID 1346980); note: nearly all actives have a fitted effect of over 15% in size
How it was run: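 Luminescent Caspase-Glo 3/7 read (30min, room temperature) quantified apoptosis induction. Cells were wild-type CHO-K1, treated with compound for 17hr at 37 C and 5% CO2.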

[19] = biological target: Thyrotropin receptor (Homo sapiens) (UniProt P16473); assay: qHTS assay to identify small molecule antagonists of the thyroid stimulating hormone receptor (TSHR) signaling pathway (AID 1259385; calls by dose curve; note: nearly all actives have a fitted effect of over 20% in size; note: potency is the fitted concentration of half-maximal effect)
How it was run: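 Antagonist mode: compound-treated TSHR-expressing HEK293 cells were stimulated with 1.5 ng/mL TSH (final) in presence of Ro20-1724 for 30 min at RT. HTRF cAMP detection after 1 h; each compound tested at 15 concentrations, triplicate.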

Chain of Progesterone receptor (Homo sapiens) (P06401 whole entry, looked up): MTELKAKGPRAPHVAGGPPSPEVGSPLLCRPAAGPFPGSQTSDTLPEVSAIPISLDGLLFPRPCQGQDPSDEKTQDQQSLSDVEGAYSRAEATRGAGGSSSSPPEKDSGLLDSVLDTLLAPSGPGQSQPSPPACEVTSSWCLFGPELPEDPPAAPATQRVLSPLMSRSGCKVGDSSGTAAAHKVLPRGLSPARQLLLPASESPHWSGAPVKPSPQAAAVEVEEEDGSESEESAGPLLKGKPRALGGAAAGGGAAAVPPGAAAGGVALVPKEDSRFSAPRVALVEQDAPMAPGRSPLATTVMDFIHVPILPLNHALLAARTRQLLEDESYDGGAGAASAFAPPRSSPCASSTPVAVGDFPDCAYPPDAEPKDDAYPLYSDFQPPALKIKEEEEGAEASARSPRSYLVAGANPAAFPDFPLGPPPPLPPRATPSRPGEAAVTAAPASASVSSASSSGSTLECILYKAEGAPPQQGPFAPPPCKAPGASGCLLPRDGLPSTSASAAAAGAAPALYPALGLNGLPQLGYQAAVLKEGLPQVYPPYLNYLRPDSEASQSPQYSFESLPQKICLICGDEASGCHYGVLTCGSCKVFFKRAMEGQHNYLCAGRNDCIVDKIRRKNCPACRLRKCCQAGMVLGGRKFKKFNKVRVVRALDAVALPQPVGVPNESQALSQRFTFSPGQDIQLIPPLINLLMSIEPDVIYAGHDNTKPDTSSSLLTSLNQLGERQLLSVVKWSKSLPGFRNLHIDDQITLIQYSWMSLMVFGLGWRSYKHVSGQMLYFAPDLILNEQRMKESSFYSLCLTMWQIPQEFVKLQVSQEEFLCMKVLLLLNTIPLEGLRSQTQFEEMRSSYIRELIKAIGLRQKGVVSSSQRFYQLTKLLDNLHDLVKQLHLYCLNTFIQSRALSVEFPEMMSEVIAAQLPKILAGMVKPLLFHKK
Chain of Thyrotropin receptor (Homo sapiens) (P16473 whole entry, looked up): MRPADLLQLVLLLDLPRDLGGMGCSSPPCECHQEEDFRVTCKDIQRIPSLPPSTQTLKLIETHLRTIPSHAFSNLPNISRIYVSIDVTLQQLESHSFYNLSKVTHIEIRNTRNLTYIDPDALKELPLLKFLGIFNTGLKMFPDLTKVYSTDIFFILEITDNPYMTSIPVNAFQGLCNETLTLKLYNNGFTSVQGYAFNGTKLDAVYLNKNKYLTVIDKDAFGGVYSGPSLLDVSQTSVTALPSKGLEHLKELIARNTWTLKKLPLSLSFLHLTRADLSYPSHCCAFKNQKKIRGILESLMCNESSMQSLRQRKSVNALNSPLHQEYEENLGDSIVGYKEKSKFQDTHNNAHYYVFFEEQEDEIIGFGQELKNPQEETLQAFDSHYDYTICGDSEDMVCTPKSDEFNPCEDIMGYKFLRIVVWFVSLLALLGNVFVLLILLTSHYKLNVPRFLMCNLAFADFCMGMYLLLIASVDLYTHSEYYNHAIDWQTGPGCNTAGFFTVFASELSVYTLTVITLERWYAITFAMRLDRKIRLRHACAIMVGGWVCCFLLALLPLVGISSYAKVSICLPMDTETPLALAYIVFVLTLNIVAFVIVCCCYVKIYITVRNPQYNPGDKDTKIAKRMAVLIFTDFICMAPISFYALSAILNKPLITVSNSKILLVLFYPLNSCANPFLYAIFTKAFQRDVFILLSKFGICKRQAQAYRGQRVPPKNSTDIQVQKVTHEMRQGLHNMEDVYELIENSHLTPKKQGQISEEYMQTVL
Chain of Thyrotropin-releasing hormone receptor (Homo sapiens) (P34981 whole entry, looked up): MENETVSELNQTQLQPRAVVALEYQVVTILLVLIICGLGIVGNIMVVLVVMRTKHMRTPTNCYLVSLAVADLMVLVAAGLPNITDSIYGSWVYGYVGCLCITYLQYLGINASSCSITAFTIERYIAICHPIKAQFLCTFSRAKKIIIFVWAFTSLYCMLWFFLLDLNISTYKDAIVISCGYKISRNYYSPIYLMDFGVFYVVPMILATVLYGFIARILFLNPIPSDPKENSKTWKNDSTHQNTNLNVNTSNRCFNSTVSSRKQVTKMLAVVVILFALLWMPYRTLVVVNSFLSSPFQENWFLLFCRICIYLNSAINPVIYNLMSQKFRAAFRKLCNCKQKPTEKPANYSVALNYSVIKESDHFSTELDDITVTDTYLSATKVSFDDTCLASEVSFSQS
Chain of Estrogen receptor (Homo sapiens) (P03372 whole entry, looked up): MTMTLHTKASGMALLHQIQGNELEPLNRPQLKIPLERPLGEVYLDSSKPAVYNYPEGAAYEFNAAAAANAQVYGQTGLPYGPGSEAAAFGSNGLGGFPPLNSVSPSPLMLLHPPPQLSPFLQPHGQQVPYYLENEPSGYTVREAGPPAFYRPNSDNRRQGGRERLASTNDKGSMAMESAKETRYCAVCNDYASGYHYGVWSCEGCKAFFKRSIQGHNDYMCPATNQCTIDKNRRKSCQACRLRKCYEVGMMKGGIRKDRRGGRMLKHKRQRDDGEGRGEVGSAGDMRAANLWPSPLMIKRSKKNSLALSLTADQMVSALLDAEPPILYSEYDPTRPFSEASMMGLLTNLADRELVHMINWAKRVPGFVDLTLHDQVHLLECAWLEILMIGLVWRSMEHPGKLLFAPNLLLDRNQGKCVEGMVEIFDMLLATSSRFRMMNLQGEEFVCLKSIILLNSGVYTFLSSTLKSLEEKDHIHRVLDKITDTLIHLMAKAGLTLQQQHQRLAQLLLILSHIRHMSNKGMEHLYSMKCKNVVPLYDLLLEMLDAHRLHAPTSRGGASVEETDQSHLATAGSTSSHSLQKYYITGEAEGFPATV

Row | SMILES | Potency [1] | Potency [2] | Potency [3] | outcome [4] | Potency [5] | Potency [6] | Potency [7] | Potency [8] | Potency [9] | Potency [10] | Potency [11] | outcome [12] | Potency [13] | outcome [14] | Potency [15] | Potency [16] | Potency [17] | outcome [18] | Potency [19] | activation [6]
1 | O=S(=O)(O)c1ccc2ccccc2c1 | inactive | inactive | inactive | inactive | inactive | inactive | inactive | inactive | inactive | inactive | inactive | inactive | inactive | inactive | inactive | inactive | inactive | inactive |  | 
2 | O=C(O)CCCCCCCCCCC(=O)O | inactive | inactive | inactive | inactive | inactive | inactive | inactive | inactive | inactive |  | inactive |  |  |  | inactive | inactive | inactive | inactive |  | 
3 | C/C=C1/CC2C=CC1C2 (stereo not drawn) | inactive | inactive | inactive |  | inactive | inactive | inactive | inactive | inactive |  | inactive | inactive | inactive | inactive | inactive |  | inactive | inactive |  | 
4 | C=C(C)C(=O)OCCOCCOCCOC(=O)C(=C)C | inactive | inactive |  | inactive | inactive | inactive | inactive | inactive | inactive | inactive | inactive | inactive | inactive | inactive | inactive | inactive | inactive | inactive |  | 
5 | CCCCOC(=O)COc1ccc(Cl)cc1Cl | inactive | inactive |  | inactive | inactive | inactive | inactive | inactive | inactive | inactive | inactive |  | inactive | inactive | inactive | inactive | inactive | inactive | inactive | 
6 | O=C(CC(C(=O)OC1CCCCC1)S(=O)(=O)O)OC1CCCCC1 (stereo not drawn) | inactive | inactive |  | inactive | inactive | inactive | inactive | inactive | inactive |  | inactive | inactive |  |  | inactive |  | inactive | inactive | inactive | 
7 | CCCCC(CC)COC(=O)C(C#N)=C(c1ccccc1)c1ccccc1 (stereo not drawn) | inactive | inactive |  | inactive | inactive | inactive | 8.63 µM (active) | inactive |  |  | inactive |  | inactive | inactive | inactive | inactive | 48.6 µM (active) and 18.8 µM (active) | inactive | 61.1 µM (active) | 
8 | CN(C)CCC(c1ccccc1)c1ccccn1 (stereo not drawn) | inactive | inactive |  | inactive | inactive | inactive | inactive | inactive | inactive |  | inactive |  | inactive | inactive | inactive | inactive | inactive | inactive | inactive | 
9 | CCCSc1ccc2nc(NC(=O)OC)[nH]c2c1 | inactive | inactive |  |  | inactive | inactive | 4.86 µM (active) |  | inactive | inactive | inactive |  | inactive | inactive | inactive | 0.969 µM (active) |  | inactive |  | 
10 | COc1ccc(Cl)cc1C(=O)NCCc1ccc(S(=O)(=O)NC(=O)NC2CCCCC2)cc1 | 48.6 µM (active) | inactive |  | inactive | inactive | inactive | inactive | inactive | inactive | inactive | inactive |  | inactive | inactive | inactive | inactive | inactive | inactive |  | 
11 | O=C1CCC(N2C(=O)c3ccccc3C2=O)C(=O)N1 (stereo not drawn) | inactive | inactive |  | inactive | inactive | inactive | inactive | inactive | inactive |  | inactive | inactive | inactive | inactive | inactive |  | inactive | inactive |  | 
12 | ON=C1CCCCC1 | inactive | inactive |  | inactive | inactive | inactive | inactive | inactive | inactive | inactive | inactive |  |  |  | inactive | inactive | inactive | inactive | inactive | 
13 | O=C(O)[C@H](O)[C@@H](O)[C@H](O)[C@H](O)CO | inactive | inactive |  |  | inactive | 2.43 µM (active) | inactive | inactive | inactive |  | inactive | inactive |  |  | inactive |  | inactive | inactive |  | -0.268% [at 3.27 µM] (inactive)
14 | Oc1cccc2ccccc12 | inactive | inactive |  | inactive | inactive | inactive | 28 µM (active) and 43.3 µM (active) | inactive | inactive | inactive | inactive |  | inactive | inactive | inactive |  | inactive | inactive |  | 
15 | CN(C)CCC(c1ccc(Cl)cc1)c1ccccn1 (stereo not drawn) | 48.7 µM (active) |  |  | inactive | inactive | inactive | inactive | 54.6 µM (active) |  |  | inactive |  | inactive | inactive | 44.7 µM (active) | inactive | inactive | inactive |  | 
16 | O=c1[nH]nnc2ccccc12 | inactive | inactive |  | inactive | inactive | inactive | inactive | inactive | inactive | inactive | inactive |  |  |  | inactive | inactive | inactive | inactive |  | 
17 | COCCCOc1ccnc(CS(=O)c2nc3ccccc3[nH]2)c1C (stereo not drawn) | inactive | inactive |  | inactive | inactive | inactive | 60.9 µM (active) and inactive | inactive |  |  | inactive |  | inactive | inactive | inactive |  | 60.9 µM (active) and inactive | inactive |  | 
